Compound activity from PubChem BioAssay.
This is a sample that favours compounds with a hit; in the whole collection about 14% have one here.
HCMV antiviral – human cytomegalovirus inhibition. HFF cells, HCMV-luciferase reporter, 72 h; active compounds read low. activity change, negative = inhibition, % at 57.5 µM. actives 4.5% (n = 410,000). AID 1259415; in the data active means activity change below about -60%; inconclusive means no clear call, values can overlap the other calls; inactive means above about -39%
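Human foreskin fibroblasts infected with luciferase-reporter HCMV at MOI 1 PFU/cell, compounds at two doses. Luciferase measured 72 h post infection; normalized to buffer-only basal and Salinomycin (10uM) controls.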
Marburg entry inh – inhibitors of Marburg virus binding or cell entry; Marburg virus pseudotyped entry inhibition, cell reporter; Potency, µM (titrated, usually from 37.8 µM), hits mostly inhibitors; AID 540276; actives 1.8% (n = 300,000); calls by dose curve; tested in HEK293 cells
Lassa entry inh – Lassa virus entry inhibition; actives 1.2% (n = 300,000); Lassa virus pseudotype entry inhibition, cell reporter; AID 540256; Potency, µM (series often up to 37.9 µM), usual class: inhibitors; calls by dose curve; tested in HEK293 cells; further: nearly all actives have a fitted effect of over 50% in size
HCV inhibitor – HCV inhibition; Huh7.5.1 HCVcc-Cre infection, luciferase reporter, 44 h; Potency, µM (titrated, usually from 41.8 µM), actives largely listed as inhibitors; actives 3.4% (n = 340,000); AID 651820
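After 44 h co-culture of compound, cells and HCVcc-Cre (~0.5 moi), substrate is added for 15 min at room temperature and luciferase measured over 15 sec. Cells were seeded at 1,000/well and pre-cultured 4 h.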
Pf growth 96h – inhibits malaria parasite growth, 96 h; P. falciparum luciferase reporter growth, 96 h; Potency, µM (highest dose often 28.7 µM), most hits filed as inhibitors; actives 6.9% (n = 320,000); AID 504834
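Parasite growth measured via integrated firefly luciferase reporter in P. falciparum. Infected erythrocytes at 2% hematocrit, 0.05% parasitemia final were treated 96 hours at 37 C under 5% CO2, and luminescence was read.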
Pf growth 48h – inhibits P. falciparum growth in the first generation, 48 h | actives 5.9% (n = 310,000) | P. falciparum luciferase growth in erythrocytes, 48 h | AID 504832 | Potency, µM (highest dose often 28.7 µM), hits mostly inhibitors
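A one-generation exposure of luciferase-tagged malaria parasites in RPMI 1640/Albumax erythrocyte culture, 37 C and 5% CO2. Inhibition is inferred from decreased luminescence after adding detection reagent.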
Numbers stand for hits; - = inactive; ? = inconclusive; . = no result given; [ ] = dose if it differs, or a comment. Unless noted, the call rests on the fitted dose curve; in most records, active means well fitted inhibition curve with a large enough effect; inconclusive means small, poorly fitted or top-dose-only effect, or another doubt; inactive means no such curve, though single readings can be large or run the other way.

SMILES | HCMV antiviral | Marburg entry inh | Lassa entry inh | HCV inhibitor | Pf growth 96h | Pf growth 48h
O=C(CCCCCN1C(=O)CCC1=O)Nc1ccc(Br)cc1F | - | - | - | - | 1µM | -
CCc1ccc(NC(=O)N2CC=C(c3c[nH]c4ccccc34)CC2)cc1 | - | ? | . | . | . | .
CCC(CC)C(=O)OCc1cc(=O)n2nc(C3CC3)sc2n1 | - | . | - | . | . | .
CC(=O)Nc1ccc2nc(NC(=O)c3ccc([N+](=O)[O-])o3)sc2c1 | -102.3 | ? | ? | - | ? | ?
COc1ccc(OC)c(/C=C/C(=O)Oc2ccc(C(C)=O)cc2)c1 | ? | - | - | - | - | -
Oc1cccnc1CN1CCCCC1 | - | - | - | - | . | .
Cc1cccc(NC(=O)Cn2c(=O)n(CCC(=O)NC3CCCC3)c(=O)c3ccccc32)c1 | - | - | - | - | 2.08µM | -
Cc1ccc(-n2c(SCC(=O)NCc3ccccc3)nc3n[nH]c(C)c3c2=N)cc1Cl | - | . | ? | . | . | .
CC(=O)c1ccc(N2CCN(C(=O)CCS(=O)(=O)c3ccc4c(c3)CCN4C(C)=O)CC2)cc1 | - | - | - | - | ? | 13µM
CC1CN(S(=O)(=O)c2ccc(NC(=O)c3cc(-c4ccccc4O)n[nH]3)cc2)CC(C)O1 (stereo not drawn) | -98 | 12µM | 21µM | 8.9µM | 0.93µM | 1.7µM
CC(=O)N1CCSc2ccc(S(=O)(=O)NCCc3ccc(C)cc3)cc21 | - | ? | 7.94µM | ? | ? | -
Cc1ccc(Nc2nc(N)nc(CCl)n2)c(C)c1 | -103 | . | . | 0.5µM | - | ?
CCOC(=O)C1CCN(CC(O)COc2ccc(C(C)=O)cc2)CC1 (stereo not drawn) | . | . | . | - | 9.3µM | .
O=C(C1CCC1)N1CCCc2cc(S(=O)(=O)Nc3ccc(F)cc3)ccc21 | - | . | ? | . | . | .
Cc1ccc(C)c(OCC(=O)OCc2csc(CC(=O)Nc3ccccc3C)n2)c1 | - | . | . | . | . | .
O=C(O)c1cc(-c2ccc(Cl)s2)nc2ccccc12 | - | 11µM | ? | - | - | -
O=C(CC1C(=O)NCCN1Cc1ccc(F)cc1)NCCOc1cccnc1 (stereo not drawn) | - | - | - | - | ? | -
CCCNC(=O)C1(C)CCCN(C/C=C/c2ccccc2)C1 (stereo not drawn) | - | . | . | . | . | .
Cc1ccc(-c2nc(C(=O)NCCCN(C)C)cc3c2[nH]c2ccccc23)cc1 | -98 | . | . | 11µM | 9.3µM | 6.6µM
CC1CCCCN1c1ncnc(N)c1[N+](=O)[O-] (stereo not drawn) | -77.3 | - | . | - | - | -
O=C(Nc1cccc(Cl)c1)C1CCCN(c2ncnc3c2nc2n3CCCCC2)C1 (stereo not drawn) | - | ? | ? | . | . | .
O=S(=O)(Nc1ccc(Br)cc1)N1CCOCC1 | - | - | - | - | 9.28µM | -
C/C=C(/C)C(=O)O[C@@H]1c2c(ccc3ccc(=O)oc23)OC(C)(C)[C@@H]1OC(=O)/C(C)=C\C | - | ? | ? | 22µM | 6.6µM | 6.6µM
C=CCN1CCN(C(c2cccc(OC)c2OC)c2nnnn2CCC(C)C)CC1 (stereo not drawn) | - | - | - | - | - | 7.4µM
Cc1ccc(C(=O)NNC(=O)Cn2ccc(C(F)(F)F)n2)o1 | - | - | - | - | - | -
SMILES | HCMV antiviral | Marburg entry inh | Lassa entry inh | HCV inhibitor | Pf growth 96h | Pf growth 48h
CC(C)CC1(C(=O)NCCc2c[nH]c3ccccc23)C=CCN1C(=O)c1ccccc1 (stereo not drawn) | - | - | - | -[8.37 µM] | 10.4µM | ?
S=c1[nH]ccc2ccccc12 | - | - | - | - | . | .
CC1(C)CC(N2CCCCC2)=CC(=[N+]2CCCCC2)C1 | -95 | ? | ? | ? | ? | ?
COc1cc(NC(=O)NCc2ccco2)ccc1-c1ccc(NC(=O)NCc2ccco2)cc1OC | -67 | ? | ? | 11µM | . | .
Cc1cccc(NC(=O)CSc2nc3ccccc3c(=O)n2C)c1C | -68.0 | . | . | . | . | .
CC1CCN(C(=O)c2[nH]cnc2C(=O)N[C@@H](C)C(=O)OCc2ccccc2)CC1 | - | . | . | 3.55µM | - | -
Cc1oc(-c2ccc(Cl)cc2)nc1CN1CCC(C(=O)NCCCN2CCOCC2)CC1 | - | 13µM | ? | 8.9µM | ? | ?
O=C(CSc1nnc(-c2cc3ccccc3cc2O)n1Cc1ccco1)c1ccc(F)cc1 | ? | ? | 23µM | 16µM | ? | .
COCOc1c2c(c(OCOC)c3c(OCOC)cccc13)/C(=N/NS(C)(=O)=O)C1=C2CCCC1 | . | - | . | . | . | .
Cc1cc(Nc2ccccc2C)nc(-n2nc(C)cc2C)n1 | -69 | . | ? | . | . | .
O=C(NCCCn1cccn1)C1CCC(=O)N(Cc2cccc(C(F)(F)F)c2)C1 (stereo not drawn) | - | . | . | - | - | -
CCOC(=O)N[C@@]1(C(F)(F)F)C(=O)NC(C)=C1C#N | . | - | . | . | . | .
Cc1c(/C(O)=C2/C(=O)C(=O)N(Cc3cccnc3)C2c2ccccn2)cnn1-c1ccccc1 (stereo not drawn) | -76 | ? | - | - | ? | -
CCOC(=O)c1cc2c(=O)n3ccccc3nc2n(Cc2ccco2)c1=NC(=O)c1cccc(OC)c1 | - | ? | - | ? | ? | ?
COc1ccc(Nc2nc(N)c([N+](=O)[O-])c(N3CCN(C)CC3)n2)cc1 | - | . | . | - | ? | ?
COc1ccc(N2CCN(C(=O)Cc3coc4ccc(C)cc34)CC2)cc1 | -114 | - | - | . | . | .
CCC(C(=O)Nc1ccncc1)c1ccccc1 (stereo not drawn) | - | ? | - | - | - | 4.65µM
Cc1cccc(-n2c(/C=C/c3ccc([N+](=O)[O-])o3)nc3ccccc3c2=O)c1 | -103.7 | ? | ? | 10µM | - | ?
COC(C(=O)Nc1ccc(S(=O)(=O)N2CCCCC2)cc1)c1ccccc1 (stereo not drawn) | - | - | - | - | - | .
O=C1CCN(CCCc2ccccc2)CCN1[C@H](CO)Cc1ccccc1 | ? | . | . | - | - | -
CCOC(=O)C1CCCN(C2=NC(=O)/C(=C/c3ccc(OC)cc3)S2)C1 (stereo not drawn) | ? | . | . | - | ? | 10µM
C#Cc1cccc(Nc2ncnc3cc(OCCOC)c(OCCOC)cc23)c1 | . | . | . | . | 6µM | 13µM
CC1=C(C(=O)Nc2ccccc2)C(C(C)C)n2nc(SCc3ccccc3C)nc2N1 (stereo not drawn) | - | - | - | . | . | .
O=C(CCl)Nc1ccc(Oc2cnc3ccccc3n2)cc1 | -104 | ? | 21µM | ? | 0.74µM | 1.7µM
CCCC[n+]1c(C)sc2cc(OC)ccc21 | - | . | . | - | - | -
CCN(CC)CCN(C(=O)c1ccc2ccccc2c1)c1nc2ccc(OC)cc2s1 | - | . | . | ? | - | -
O=C1NC[C@H](CCCCN2C[C@@H](Cc3ccccc3)N(Cc3ccccc3)C(=O)C2=O)N(CCC2CCCCC2)C1=O | - | . | . | . | . | .
COc1ccc(OC)c2c(C)c(C)[nH]c12 | - | . | . | 10µM | - | ?
CC(=O)N(C)c1ccc(NC(=S)Nc2cccc3ccccc23)cc1 | -71.3 | ? | - | - | ? | -
